This assay relates to HL-1. The assay can be described thus: protection of cardiomyocytes from stress damage, SAR follow-up, cell-based, panel, H9c2 and HL-1, ATP luminescence, set 2 (AID 651871).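 Note: cells exposed to stressor for 2 h before ATP readout; reference of the scale not given here.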 Conditions: H9c2/HL-1 cardiomyocytes, 2-deoxyglucose stress, with 2-deoxyglucose, run 16, at 19.8 µM (top of the series).

“And” between values parts separate entries of the source, which are not always exact repeats. Equal values may be shown once.

With `COc1ccc2c(c1OC)C(=O)N1c3ccccc3C(=O)N(Cc3cccc(Cl)c3Cl)C21` (stereo unspecified), the activity (protection/inhibition) was 50.9% and 45%.

These data come from PubChem BioAssay AID651871 (Sanford-Burnham Center for Chemical Genomics, 2012).
